Compound activity as filed in PubChem BioAssay.
Only some compounds are listed: those with a hit (about 9.1% of all), similar ones and a draw of the others.
mHtt clearance = mutant huntingtin protein clearance. HeLa Exon1htt(103Q)mCFP, aggregate imaging; zero = plate's median compound well. inhibition, % at 1.5 µM. hit rate 0.42% among 47,000;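 active = inhibition of aggregate fluorescence above about 70%, also judged a hit by eye on the cell image, limit read from the data, passing the limit was not always enough; inconclusive = no rule stated for this call; inactive = not judged a hit on image review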;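 note: cells exposed to compound for three days before fixation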
M1 agonist = M1 muscarinic receptor agonism. AID 626. CHO-M1 cells, Fluo-4 calcium fluorescence, agonist mode; hits give high values. hit rate 3% among 64,000. B-score at 10 µM;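 active = fluorescence rise, raw or as B-score row- and column-corrected plate score, outside the 99.7% band of its plate's samples, either direction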
M1 antagonist = M1 muscarinic receptor (rat) antagonism; CHO-M1 cells, Fluo-4 calcium, ACh EC80 antagonist mode; hits give low values; B-score at 10 µM; hit rate 3.4% among 64,000; AID 628;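 active = calcium fluorescence response, raw or row-and-column corrected B-score, differing from the plate sample mean either way at a set confidence level, mostly lower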
Target sequence (P08482 whole entry, looked up): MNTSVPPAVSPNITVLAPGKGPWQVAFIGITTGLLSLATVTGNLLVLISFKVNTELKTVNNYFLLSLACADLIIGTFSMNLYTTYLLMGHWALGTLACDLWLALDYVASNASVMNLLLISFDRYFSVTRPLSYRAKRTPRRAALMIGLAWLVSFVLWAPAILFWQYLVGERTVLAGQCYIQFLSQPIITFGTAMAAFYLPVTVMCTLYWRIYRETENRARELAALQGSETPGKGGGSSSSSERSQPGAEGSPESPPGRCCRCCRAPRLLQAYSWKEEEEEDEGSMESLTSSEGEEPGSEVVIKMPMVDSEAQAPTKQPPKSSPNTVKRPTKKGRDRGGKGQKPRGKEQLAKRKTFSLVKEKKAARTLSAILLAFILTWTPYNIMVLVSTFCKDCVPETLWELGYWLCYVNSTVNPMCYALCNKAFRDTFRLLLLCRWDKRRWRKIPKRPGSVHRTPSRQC
D1 mod = allosteric modulators of human D1 dopamine receptor; HEK293 D1, CRE-luciferase, dopamine EC30 potentiation; actives deviate in either direction; B-score at 10 µM; hit rate 5.9% among 58,000;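 active = luminescence count or its row- and column-corrected plate score outside the 99.7% band of the plate's sample wells, on either side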
M1 agonist conf = confirmation of rat M1 muscarinic receptor agonists; fluorescence change (max-min) at 10 µM; CHO-M1 cells, Fluo-4 calcium fluorescence, agonist mode; actives lie on both sides; shares compounds with M1 agonist; hit rate 19% among 1,700;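 active = fluorescence change differs from the solvent-only DMSO control mean at a set confidence level in both duplicate runs; inconclusive = differs from solvent-only control mean in just one of two runs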;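 note: an EC20 dose of acetylcholine follows compound addition during the same imaging run; raw fluorescence intensity difference in instrument units with no normalization to controls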
M4 ag counter = rat M4 muscarinic agonism, M1 counter-screen | shares compounds with M1 agonist | CHO M4/Gqi5 cells, Fluo-4 calcium fluorescence, agonist mode; actives lie on both sides | fluorescence change (max-min) at 10 µM | hit rate 9% among 1,700;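 active = fluorescence change differing from the plate's solvent-only control wells at 99.7% confidence in both duplicates, whether higher or lower; inconclusive = differs from solvent controls in only one of two duplicates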
* hit, by the source's call; i = inactive; ? = inconclusive; · = not tested or not shown; + = active, no number.

SMILES	mHtt clearance	M1 agonist	M1 antagonist	D1 mod	M1 agonist conf	M4 ag counter
CCC(=O)Nc1cccc(NC(=O)CSc2nnc(-c3ccc(NS(C)(=O)=O)cc3)n2CC)c1	12	·	·	·	·	·
Cc1cccc(Cn2cnc3c(nnn3Cc3ccccc3F)c2=O)c1	·	11*	-2.7*	-0.14	-34*	-72
O=C1CSC(c2nn(-c3ccccc3)cc2-c2cc3ccccc3oc2=O)N1Cc1ccco1 (configuration not stated)	·	3.2*	-0.25	-0.21	11	-38
Nc1c(C(=O)Nc2ccccc2)sc2nc(-c3ccco3)ccc12	·	2.8*	-0.56	-0.46	?	-57
CC(C(=O)NCC1CCCO1)n1cccc1C(=O)c1ccccc1 (configuration not stated)	·	21*	2.3*	-0.61	-10	?
Cc1ccc(C)c(Cn2c(C(=O)OC(C)C)cc3c2ccn3C)c1	-22	·	·	·	·	·
CC(C)(C)OC(=O)N1CCC[C@H]1c1nnc(SCc2ccccc2F)o1	·	0.46	-0.79	0.039	·	·
CC(=O)Nc1c2c3c(cccc3n(C)c1=O)C(=O)c1ccccc1-2	17	9.4*	-0.37	0.086	68*	?
CCOC(=O)C(C)n1cnc2sc3c(c2c1=O)CCC3 (configuration not stated)	3	0.07	-0.017	0.2	·	·
COC(=O)C(C)n1cnc2c(cnn2-c2ccc(Cl)cc2)c1=O (configuration not stated)	41	4.6*	-0.17	·	-5	-43
CCOc1cc(S(=O)(=O)N2CCN(Cc3ccccc3)CC2)ccc1Br	-32	-0.24	-0.22	1.1	·	·
COc1ccccc1NC(=O)CN1CCN(CC(=O)Nc2cc(NC(C)=O)ccc2OC)CC1	-23	3.7*	0.068	-0.23	?	-31
Cc1nnc2n(Cc3ccccc3)c(=O)c3c4c(sc3n12)CN(Cc1ccccc1)CC4	·	-0.46	-0.079	0.7	·	·
CCn1c(SCc2nnc(-c3ccccc3)o2)nc2c1c(=O)n(C)c(=O)n2C	·	2	1.5	-0.39	·	·
O=C(Nc1nnc(CCN2CCCCC2)s1)C1CCCCC1	-2	2.7*	-1.7	-0.083	?	-76
c1ccc2c(c1)CCN(c1ncnc3c1[nH]c1ccccc13)C2	·	5.6*	-3.4*	·	10	-25
CCn1c(C(=O)N2CCC(C(=O)N3CCN(c4ccccn4)CC3)CC2)cc2sccc21	-182	2.5*	-0.7	-1.2	-19	?
COc1ccc(S(=O)(=O)N(C)CC(=O)N2CCC(C(N)=O)CC2)cc1Cl	·	0.31	0.29	-0.39	·	·
c1ccc2c(c1)CCCN2Cc1nnc2n1CCCCC2	-40	+	0.13	·	?	-33
CCc1ccc(-c2cn3nc(C)c(C)nc3n2)cc1	·	7.3*	1.3	·	89*	39
CCn1cc(C(=O)Nc2ccccc2C(=O)OC)c(=O)c2ccc(C)nc21	·	-0.019	0.22	1.1	·	·
N#CC1(c2nc3ccccc3[nH]2)CC1c1ccc2c(c1)OCO2 (configuration not stated)	37	2.9*	0.29	-0.93	-34*	-82
O=C(Cn1ncc2c(=O)oc3ccccc3c21)NCCN1CCN(c2ccccc2F)CC1	·	0.023	-0.12	·	·	·
O=C(NCc1ccco1)N1c2ccccc2Sc2ccccc21	·	2.4	-1.7	-0.95	·	·
Cc1ccc(/C(O)=C2\C(=O)C(=O)N(CCCN(C)C)C2c2ccccn2)cc1 (configuration not stated)	46	0.014	-0.78	-0.33	·	·
SMILES	mHtt clearance	M1 agonist	M1 antagonist	D1 mod	M1 agonist conf	M4 ag counter
CCC(Sc1nnc(-c2ccc(C)c(Cl)c2)n1CC)C(=O)Nc1nccs1 (configuration not stated)	·	5.2*	-0.099	-1.6	-13	-55
CCCS(=O)(=O)N1CCN(C(=O)c2cccc(OC)c2)CC1	-137	0.24	0.013	0.21	·	·
COc1ccc(N2C(=O)NC(NC(=O)c3ccncc3)(C(F)(F)F)C2=O)cc1 (configuration not stated)	-106	·	·	·	·	·
CCOC(=O)C1CCCN(c2c(NCCN(C)Cc3ccccc3)c(=O)c2=O)C1 (configuration not stated)	·	-0.59	-0.54	0.0046	·	·
O=C1c2ccccc2C(O)(Cc2ccccc2)N1c1ccc2c(c1)OCO2 (configuration not stated)	·	-0.11	-0.15	-0.063	·	·
O=C(CSc1ccc2nnc(-c3cccnc3)n2n1)N1CCOCC1	-1	1.1	-0.28	-0.36	·	·
Cc1ccc(C2C(C#N)=C(N)Oc3nc(-c4ccccc4)[nH]c32)o1 (configuration not stated)	58	3.5*	-0.14	·	-24*	-35
